Assay results from PubChem BioAssay (NCATS).
Values joined by “and” are separate entries in the source; they are usually repeats but may differ in a detail not shown here. Identical values can stand only once. Active and inactive are the calls of the source. Calls come from the whole dose curve; as a rule, active = well fitted activation curve with a large enough effect; inconclusive = small, poorly fitted or top-dose-only effect; inactive = no such curve, though single readings can be large or run the other way.

molecular target: Cytochrome P450 3A4 (Homo sapiens) (UniProt P08684); test: qHTS Assay for Activators of Cytochrome P450 3A4 (AID 885); conditions: recombinant CYP3A4, Luciferin-PPXE luminescence, 60 min; series mostly up to 57.1 µM; note: nearly all actives have a fitted effect of over 65% in size
Sequence (P08684 whole entry, looked up): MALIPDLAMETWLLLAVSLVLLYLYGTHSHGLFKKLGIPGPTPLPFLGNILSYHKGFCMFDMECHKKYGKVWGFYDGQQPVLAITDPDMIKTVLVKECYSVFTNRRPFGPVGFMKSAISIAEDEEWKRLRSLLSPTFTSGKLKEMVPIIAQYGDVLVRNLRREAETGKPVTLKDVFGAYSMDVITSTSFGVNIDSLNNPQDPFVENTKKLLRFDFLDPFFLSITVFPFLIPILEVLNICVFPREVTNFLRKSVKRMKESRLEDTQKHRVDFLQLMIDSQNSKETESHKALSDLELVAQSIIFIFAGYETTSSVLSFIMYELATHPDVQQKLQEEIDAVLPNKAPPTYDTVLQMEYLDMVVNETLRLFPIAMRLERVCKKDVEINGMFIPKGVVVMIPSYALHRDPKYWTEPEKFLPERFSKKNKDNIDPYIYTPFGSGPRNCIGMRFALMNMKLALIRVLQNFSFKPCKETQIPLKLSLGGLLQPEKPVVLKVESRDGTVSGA
In short: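 Steps: enzyme/substrate mix dispensed; compound added, 10 min RT; NADPH regeneration solution added, 60 min RT; luciferin detection buffer stops reaction; 20 min later luminescence measured.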

Activity change, positive = activation, inactive:
COCC#Cc1ccc(C2C(C)CCC3C(=O)N4C(CCC(C)C4c4ccc(C#CCOC)cc4)C(=O)N32)cc1 (centres undefined) -65.6% [at 11.4 µM], C=CCC1C=CC(Oc2ccc(F)cc2C)C(CO)O1 (centres undefined) -81.3% [at 11.4 µM], COc1ccc(O[C@H]2C=C[C@@H](c3ccccc3)O[C@H]2CO/N=C\C[C@@H]2C=C[C@H](OC(C)=O)[C@H](COC(C)=O)O2)cc1 -90.6% [at 11.4 µM], COc1ccc(O[C@H]2C=C[C@@H](c3ccccc3)O[C@H]2COC(=O)CC/C(C)=N\O[C@@H](C)CN2CCCc3nc(C)c(C)cc32)cc1 -97% [at 11.4 µM], C/C=C/OC(=O)NC(c1ccccc1)[C@]1(C(C)=O)CCOC1=O (some centres undefined) -81.2% [at 11.4 µM], CCO[C@H](c1cc(OC)cc([N+](=O)[O-])c1OC)[C@H](C)/C=C\CC(=O)OC -72.1% [at 11.4 µM], CC(C)CCN1CCc2nc(COc3ccccc3)c3c(c2C1)COC(C)C3 (centres undefined) -76.7% [at 11.4 µM], CC(C)(C)c1ccc(OC2C(O)COC2/C=C/C#Cc2ccccc2)cc1 (centres undefined) -77.1% [at 11.4 µM] and -67.5% [at 11.4 µM], CC(=O)OCC1OC(c2ccc3c(c2)OCO3)C=CC1OC(C)=O (centres undefined) -75.4% [at 11.4 µM], C[C@@H](c1ccccc1)N1C(=O)[C@H]2[C@H]3[C@H](O)[C@H](O)C/C(=N/OC[C@@H](O)COCc4ccco4)[C@@H]3CC[C@@H]2C1=O -82.9% [at 11.4 µM], COc1ccc(C#CC2C=CC(Oc3cc(C)cc(C)c3)C(CO)O2)cc1 (centres undefined) -94.5% [at 11.4 µM], COc1ccc(O[C@H]2C=C[C@@H](c3ccccc3)O[C@H]2COC(=O)CC/C(C)=N/O[C@@H]2O[C@H](COC(C)=O)[C@H](OC(C)=O)[C@H](OC(C)=O)[C@H]2OC(C)=O)cc1 -91.6% [at 11.4 µM], C=CCC1C=CC(Oc2ccc(OC)cc2)C(COC(=O)c2ccc(Br)cc2)O1 (centres undefined) -92.4% [at 11.4 µM], COc1ccc(/C=C/C2=CC3(C)CC2(C)C(c2ccc(OC)cc2)CC3=O)cc1 (centres undefined) -60.7% [at 11.4 µM], COC(=O)C/C=C\[C@@H](C)[C@@H](/C=N\OC[C@@H]1O[C@H](c2ccccc2)C=C[C@@H]1Oc1ccc(OC)cc1)OC -96.1% [at 11.4 µM], COc1cccc([C@@H]2Oc3ccc(OC)cc3/C(=N/OC[C@@H](O)COCc3ccco3)[C@@H]2O)c1 -84.1% [at 11.4 µM], COc1cccc([C@@H]2Oc3ccc(OC)cc3/C(=N/O[C@@H](C)c3cc(-c4c(C)cc(C)cc4C)no3)[C@@H]2O)c1 -90.1% [at 11.4 µM], COC(=O)C[C@@H]1O[C@H]1[C@H](C)[C@@H](OC)C(C)C -66.6% [at 11.4 µM], C/C(CCC(=O)OC[C@@H]1O[C@H](C#Cc2ccccc2)C=C[C@@H]1Oc1ccc(C)cc1)=N/O[C@@H](C)CN1CCCc2nc(C)c(C)cc21 -95.5% [at 11.4 µM], COc1ccc(O[C@H]2C=C[C@@H](c3ccccc3)O[C@H]2CO/N=C2/[C@H]3O[C@@H]3[C@@H](O)[C@H]3[C@H]2CCn2c(=O)n(-c4ccccc4)c(=O)n23)cc1 -86.5% [at 11.4 µM], COc1ccc(O[C@H]2C=C[C@@H](c3ccccc3)O[C@@H]2CO/N=C(\C)CCN2CCCc3nc(C)c(C)cc32)cc1 -63.6% [at 11.4 µM], C=CC[C@@H]1C=C[C@H](Oc2ccc(C)cc2)[C@H](COC(=O)NCc2cccc3ccccc23)O1 -96.8% [at 11.4 µM], COc1ccc(O[C@H]2C=C[C@@H](c3ccccc3)O[C@H]2COC(=O)CC/C(C)=N\O[C@@H](C)CN2CCCCc3nc(C)c(C)cc32)cc1 -114% [at 11.4 µM], Cc1ccc(S(=O)(=O)N[C@H]2COC(=O)[C@@H](Cc3ccccc3)NC(=O)[C@@H](C)COC(=O)C/C=C\[C@@H]2C)cc1 -80.1% [at 11.4 µM], CCCCC#CC1C=CC(Oc2ccc(C(=O)OC)cc2)C(COC(=O)OCC)O1 (centres undefined) -80.8% [at 11.4 µM], COc1ccc(O[C@H]2C=C[C@@H](c3ccccc3)O[C@H]2COC(=O)CC/C(C)=N\O[C@@H](C)c2cn([C@H]3COC[C@H]3O)nn2)cc1 -77.3% [at 11.4 µM], COc1ccc(O[C@H]2C=C[C@@H](c3ccccc3)O[C@@H]2CO/N=C(\C)CCN2CCCCc3nc(C)c(C)cc32)cc1 -86.9% [at 11.4 µM], C=C(C)C(O)/C=C/c1cccc(OC)c1 (centres undefined) -69.2% [at 11.4 µM]

Potency, inactive:
COc1cc(OC)c2c(=O)c(-c3ccc4c(c3)OCO4)coc2c1, C=C1C(=O)OC2C[C@@]3(C)CCCC(C)C3=CC12 (some centres undefined), COc1ccc2c(c1)OC/C(=C/c1ccc(OC)c(OC)c1)C2=O, Nc1nc2c(ncn2C2OC(COC(=O)c3ccccc3)C(OC(=O)c3ccccc3)C2OC(=O)c2ccccc2)c(=O)[nH]1 (centres undefined), CC(=O)c1c(O)cc(O)cc1O, COc1ccc(-c2cc(=O)c3ccccc3o2)cc1, COc1cc2c(cc1OC)-c1c(oc3cc(O)cc(O)c3c1=O)CO2, COc1ccc(-c2cc(=O)c3ccccc3o2)cc1OC, CC(=O)Oc1c(-c2ccccc2)oc2c(CC=C(C)C)c3c(c(OC(C)=O)c2c1=O)C=CC(C)(C)O3, CC(C)=CCc1c(O)cc2occ(-c3ccc4c(c3)OCO4)c(=O)c2c1O, C=C1C2CC[C@@]3(C)C(c4ccoc4)OC(=O)C[C@@]13OC1CC(OC(C)=O)C(C)(C)C(CC(=O)OC)[C@@]12C (some centres undefined)
